Assay results from PubChem BioAssay AID1053143 (Broad Institute, 2014).
The whole screen tested about 3,400 compounds, of which about 120 (3.5%) were called active. How the calls were made is not given here. Only a sample is shown. Measured potencies and affinities stand elsewhere.

Assay: HepG2 cell cytotoxicity, dose response, cytotoxicity control, ATP luminescence, cherry-pick, activator set 2 (AID 1053143)
Details: HepG2 viability, CellTiter-Glo ATP luminescence, 72 h; series mostly up to 26 µM; activity change, negative = cytotoxicity: at the top concentration

Structure (SMILES)	activity change, negative = cytotoxicity
O=[N+]([O-])c1ccc2nc(-c3ccccc3[N+](=O)[O-])[nH]c2c1	-5.65% (inactive)
CC(C)(C)NC(=O)c1cccc(NC(=O)c2cccc(O)c2)c1	-6.98% (inactive)
CCC(=O)Nc1cc(NC(=O)CSc2ncc(-c3ccc(F)cc3)n2Cc2ccco2)ccc1C	-14.2% (inactive)
O=C(CSc1nncs1)NC(=O)Nc1ccc2c(c1)OCCO2	-4.21% (inactive)
Cc1ccc(NC(=O)c2cc(-c3cccs3)on2)cc1C	12.4% (inactive)
CC(C)NC(=O)c1cc(-c2cccs2)on1	-17.5% (inactive)
CCOC(=O)c1ccc(NC(=O)C2CC3CCC2C3)cc1 (configuration not stated)	-0.283% (inactive)
CCOc1ccc(C(=O)Nc2ccc3[nH]ncc3c2)cc1	-17.4% (inactive)
CCOc1ccc(C(=O)NC2CCCCCCC2)cc1	-19.9% [at 12 µM] (inactive)
O=C(Nc1ccc2ccccc2n1)c1ccccc1Cl	-20.5% (inactive)
Cn1c(CCNC(=O)c2ccco2)nc2cc(NC(=O)c3ccco3)ccc21	17% (inactive)
Cc1ccc(C(=O)Nc2nc3ccc(Cl)cc3s2)o1	-14.4% (inactive)
O=C(Nc1nc2ccc(F)cc2s1)c1cccs1	-9.76% (inactive)
CC(=O)Nc1nc2cc3c(cc2s1)OCCO3	4.89% (inactive)
COc1ccc2nc(NC(=O)c3ccccc3O)sc2c1	-6.8% (inactive)
CN(C)S(=O)(=O)c1ccc2nc(NC(=O)c3cccnc3)sc2c1	-8.19% (inactive)
O=C(Nc1nc2cc3c(cc2s1)OCO3)C1CCCCC1	39.8% (inactive)
O=C(Nc1nc2cc3c(cc2s1)OCCO3)C1CCCCC1	-13.1% (inactive)
CC(C)(C)C(=O)Nc1nc2cc3c(cc2s1)OCO3	-18.5% (inactive)
Nc1[nH]n(-c2ccccc2)c(=O)c1N=Nc1ccccc1	-8.67% (inactive)
CC(=O)Nc1cccc(-c2csc(Nc3ncccn3)n2)c1	4.47% (inactive)

Structure (SMILES)	activity change, negative = cytotoxicity
COc1ccc(N(C(=O)c2ccc(S(=O)(=O)N3CCCC3)cc2)C2C=CS(=O)(=O)C2)cc1 (configuration not stated)	-4.95% (inactive)
N/C(=N\OC(=O)c1ccc2c(c1)OCO2)c1ccncc1	-0.949% (inactive)
N#Cc1cccc(NC(=O)COC(=O)Cn2nc(-c3ccccc3)oc2=O)c1	-7.49% (inactive)
CC1CC(O)C(C)CN1 (configuration not stated)	9.74% (inactive)
O=C(NC1CCCCC1)c1ccc2ccccc2c1	-2.43% (inactive)
CCc1ccccc1Nc1nc(N)nc(CSCC(=O)Nc2ccc(C)c(C)c2)n1	-11.2% (inactive)
O=c1[nH]c(-c2ccccc2)nnc1-c1ccccc1	-10.4% (inactive)
O=C(OCC(=O)c1ccc(Br)s1)c1ccc(O)cc1	-0.455% (inactive)
c1cncc(CNc2cccc(-c3nc4ccccc4[nH]3)c2)c1	6.83% [at 12 µM] (inactive)
O=C(Nc1ccc(-c2nc3ccccc3o2)cc1)c1cccnc1	10.4% (inactive)
Cc1ccc(-c2cc3nc(NCCc4ccncc4)n(C)c(=O)c3s2)cc1	-1.72% (inactive)
Cc1ccc(C(=O)Nc2ccc(N3CCCCC3)cc2)cc1	-5.53% (inactive)
O=C(Cc1ccccc1)Nc1ccc(N2CCCCC2)cc1	-10% (inactive)
COc1ccc(-c2cn3cccc(C)c3n2)cc1F	-15.3% (inactive)
COc1ccc(C2=Nc3ccccc3N(C(=O)c3ccc4ncccc4c3)C2C(=O)NC(C)(C)C)cc1 (configuration not stated)	-21.3% (inactive)
CN(C)c1ccc(N=Nc2ccc(S(N)(=O)=O)cc2)cc1	-4.4% (inactive)
Cc1ccc2nc(/C=C/c3cccc(F)c3)ccc2c1	-21.2% (inactive)
Cc1cccc(/C=C/c2ccccc2)n1	5.81% (inactive)
CCNS(=O)(=O)c1ccc2nc(NC(=O)/C=C/c3cc(OC)c(OC)c(OC)c3)sc2c1	-1.13% (inactive)
COc1cc(/C=C/c2ccc3cccc(O)c3n2)cc(Cl)c1OC	-24.2% (inactive)
Cc1cccc(NC(=O)Nc2ccc3c(c2)OCO3)n1	-21.1% (inactive)

Structure (SMILES)	activity change, negative = cytotoxicity
O=C(NC1CCCC1)c1noc2c1CCCCC2	5.25% (inactive)
O=C(NC1CCCCCCC1)NC1CCCCC1	1.7% (inactive)
O=C(Nn1c(SCc2cccc([N+](=O)[O-])c2)nc2ccccc2c1=O)c1ccccc1	-5.38% (inactive)
O=C(Nc1ccc(N2CCCC2)cc1)c1cccc(Cl)c1	-16.3% (inactive)
Cc1ccc(Nc2cc(C)nc(-c3ccccc3O)n2)cc1	-4.25% (inactive)
O=C(O)c1ccc(N/N=C/c2cccc3cccnc23)cc1	-16.7% (inactive)
Oc1ccccc1/C=N/Nc1cccc2cccnc12	-6.46% (inactive)
COc1ccc(-c2cc3cc(OC)c(OC)cc3cn2)cc1	-3.55% (inactive)
COc1cccc(NC(=O)NCc2ccccn2)c1	0.982% (inactive)
Cc1cccc(-n2ncc3c(N4CCC(C)CC4)ncnc32)c1	0.798% (inactive)
Cc1nn(Cc2ccccc2Cl)c(Cl)c1C(=O)NCCc1ccccc1	1.52% (inactive)
CN(C)C(=O)c1ccc(-c2cc(C(F)(F)F)nn2C)s1	-17.9% (inactive)
O=C(COc1ccc(Cl)cc1)Nc1ncc([N+](=O)[O-])s1	-16.9% (inactive)
Cc1ccnc(NC(=O)c2ccc([N+](=O)[O-])s2)c1	-23.6% (inactive)
Brc1ccccc1-c1nc2c3ccccc3ncn2n1	-16.9% (inactive)
O=c1[nH]c2ccccc2nc1-c1cccs1	-22% (inactive)
Cc1nc2nc(-c3cccs3)cn2nc1C	-15.8% (inactive)
COc1ccc(-c2ccc(SCC(=O)Nc3cc(C)on3)nn2)cc1OC	-11.4% (inactive)
Cc1ccc(C(=O)OCC(=O)c2ccccc2)cc1	3.4% (inactive)
Cc1nc(SCC(=O)c2cccs2)c2oc3ccccc3c2n1	-3.26% (inactive)
